Results from PubChem BioAssay AID686978 (National Center for Advancing Translational Sciences (NCATS), 2013).
Hit rate of the full screen: of about 420,000 compounds, about 64,000 (15%) were called active. Not shown: some 27% with an inconclusive outcome. Calls follow the shape of the dose curve; as a rule, active = well fitted inhibition curve with a large enough effect; inconclusive = small, poorly fitted or top-dose-only effect; inactive = flat fitted curve, though single readings scatter. These entries were drawn from the full list. A call without a number means that no potency is given here.

Experiment: qHTS for Inhibitors of human tyrosyl-DNA phosphodiesterase 1 (TDP1): qHTS in cells in absence of CPT; also: nearly all actives have a fitted effect of over 55% in size
Settings: DT40 Tdp1-/- hTDP1 cells, no CPT, ATP luminescence, 48 h; activity change, negative = growth inhibition: at 46.2 µM (top of the series)
How it was run: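 Seeded 400 DT40-hTDP1 cells/well (vehicle DMSO, no 20 nM CPT); pinned compounds; ≥48 hr at 37 °C; CellTiter-Glo luminescence as viability measure.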
Potency is read from the fitted curve at half-maximal effect.

SMILES | Potency
CNC(=O)c1ccc(-c2nc(CN3CCc4ccccc43)c(C)o2)cc1 | 20.6 µM (active)
COc1c(O)cccc1-c1nnn(CCC(=O)OCC(=O)c2ccccc2)n1 | inactive
CC1CN(S(=O)(=O)c2cccc(C(F)(F)F)c2)CN1C(=O)N1CCOCC1 (stereo not drawn) | inactive
Cc1cc(C)c(NC(=O)CSc2nc3ccncc3[nH]2)c(C)c1 | inactive
O=C(NCCc1ccccn1)c1ccc(COc2ccccc2)o1 | inactive
CCN(CC)c1ccc2oc(=O)c(C)nc2c1 | 5.8 µM (active)
Cc1ccc(-c2cc(C(=O)NC3CCN(Cc4ccccc4)CC3)c3ccccc3n2)cc1 | 16.4 µM (active)
Cc1nc2nc(COc3ccccc3)[nH]n2c(=O)c1C | inactive
O=C(COC(=O)c1ccccc1SCC(=O)N1CCCC1)Nc1ccccc1OC(F)F | inactive
Cc1ccc(S(=O)(=O)NCC(=O)N2CCN(c3ccccn3)CC2)cc1 | inactive
O=C(Cn1c[n+](CC(=O)c2ccc([N+](=O)[O-])cc2)cn1)c1ccc([N+](=O)[O-])cc1 | 20.6 µM (active)
CCC(=O)N1c2ccc(S(=O)(=O)CCC(=O)N3CCN(c4ccccc4)CC3)cc2CC1C (stereo not drawn) | inactive
COc1ccc(N2C(=O)NC(NS(=O)(=O)c3ccc(Cl)cc3)(C(F)(F)F)C2=O)cc1 (stereo not drawn) | inactive
COc1ccc(N(CCC#N)S(=O)(=O)c2ccc(Cl)cc2)cc1 | inactive
CN(C)C(=O)c1ccc(-c2cncnc2Nc2ccccc2)cc1 | inactive
Cn1c2c(c(=O)n(C)c1=O)C1c3ccccc3OCC1C(C)(C)O2 (stereo not drawn) | inactive
COCOc1cc(O)c(C(=O)/C=C/c2ccc(OCOC)c(OCOC)c2)c(OCOC)c1 | 23.1 µM (active)
COc1ccc(C(=O)CCC(=O)Nc2cccnc2)c(OC)c1 | inactive
O=C(CSc1ccccc1)Nc1cc(Cl)ccc1Oc1ccccc1 | inactive
CCn1c2ccccc2c2nnc(SCC(=O)O)nc21 | inactive
CCCC(=O)Nc1cccc(NC(=S)NC(=O)C(C)Oc2ccc(Cl)cc2Cl)c1 (stereo not drawn) | inactive
COc1ccc2oc(=O)c(C(=O)N3CCN(c4ccccc4F)CC3)cc2c1 | inactive
O=C(O)C1=CCCN(CCON=C(c2ccccc2)c2ccccc2)C1 | inactive
COc1ccc(Nc2nc(Cl)nc(NCc3ccco3)n2)cc1 | inactive
CCC(C(=O)NC(C)(C)C)n1c(-c2ccccc2)nc2ccccc21 (stereo not drawn) | 18.4 µM (active)
Cc1ccc(CNC(=O)CCNC(=O)Cn2ccc3ccccc3c2=O)cc1 | inactive
CSc1nsc(SCC(=O)Nc2cc(C(=O)O)ccc2C)n1 | inactive

SMILES | Potency
O=Cc1ccc(OCc2cn3ccccc3n2)cc1 | inactive
Cn1c(N)c(C(=O)COC(=O)COc2ccc(Cl)cc2)c(=O)n(C)c1=O | inactive
CCCCOc1ccc(C(=O)Nc2cccc(-c3nc4ccccc4o3)c2C)cc1 | inactive
COc1ccc2c(c1)Cc1sc(NC(=O)c3ccccc3Br)nc1-2 | 18.4 µM (active)
COc1ccc(/C=C2\SC(=S)N(CCC(=O)N3CCOCC3)C2=O)cc1OC | inactive
Cn1cnnc1Sc1ccc(S(C)(=O)=O)cc1[N+](=O)[O-] | inactive
CCOc1ccc(S(=O)(=O)N2CCN(C(=S)NCC3CCCO3)CC2)cc1 (stereo not drawn) | inactive
CCN(CC)S(=O)(=O)c1ccc(N2CCCC2)c(NC(=O)c2ccc([N+](=O)[O-])o2)c1 | 23.1 µM (active)
COc1ccc(C(C(=O)NCc2ccccc2)N(Cc2cccs2)C(=O)c2cnccn2)cc1 (stereo not drawn) | 16.4 µM (active)
COc1ccc(CCNC(=O)NS(=O)(=O)c2ccc(C)cc2)cc1OC | inactive
CCOC(=O)c1c(NC(=O)C2CCN(S(=O)(=O)c3ccc(Cl)cc3)CC2)sc2c1CCCC2 | inactive
O=C(CCS(=O)(=O)c1cc(Br)cc2c1N(C(=O)C1CC1)CC2)Nc1ccc(C(F)(F)F)cc1 | inactive
N#Cc1cccc(Nc2c3c(nc4ccccc24)CCCC3)c1 | 25.9 µM (active)
CC(NC(=O)c1ccc(Cl)cc1)C(=O)N1CCCCC1 (stereo not drawn) | inactive
O=C(CSc1nncs1)NC1CCCc2ccccc21 (stereo not drawn) | inactive
COCCNC(=S)N(Cc1cccnc1)Cc1ccc(OC)c(OC)c1 | inactive
COc1ccc(S(=O)(=O)N2CCOC2CNC(=O)C(=O)NCc2ccncc2)cc1C (stereo not drawn) | inactive
S=c1[nH]nc(-c2ccc(Cl)cc2)n1CC1CCCO1 (stereo not drawn) | inactive
Cc1ccc(S(=O)(=O)N(NC2=NS(=O)(=O)c3ccccc32)C(=O)c2ccccc2)cc1 | inactive
O=C(Cn1nc(C(F)(F)F)c2c1CCC2)NCc1ccc(F)cc1 | inactive
Nc1ccc(/C=C/c2ccnc3ccccc23)c([N+](=O)[O-])c1 | 10 µM (active)
CCOC(=O)c1ccc(NC(=O)CC2C(=O)N(c3cccc(OC)c3)C(=O)N2C2CCCCC2)cc1 (stereo not drawn) | 20.6 µM (active)
CC(OC(=O)CN1C(=O)c2ccccc2C1=O)C(=O)c1ccccc1 (stereo not drawn) | inactive
CC(C)C(OC(=O)c1cccs1)C(=O)NC1CCCCC1 (stereo not drawn) | inactive
O=C(Cc1ccc(-n2c(=O)c3sccc3n(Cc3ccc(F)cc3)c2=O)cc1)NCc1ccco1 | 18.4 µM (active)
CC1CCCN(Cc2c(O)ccc3c(=O)c(Oc4ccc(C(C)(C)C)cc4)c(C(F)(F)F)oc23)C1 (stereo not drawn) | inactive
